# Measurements: PubChem BioAssay AID1159580 (chemical genetic matrix, 2015)
# Screen size: about 5,500 compounds; about 2,000 (36%) were called active. Not shown: some 18% with an inconclusive outcome. This is one part of the list. A number with no mark means an inactive call. Rule as the data show it: active = normalized growth mostly below about 0.91 (no sharp cut-off); inconclusive = no clear call, values can overlap the other calls; inactive = mostly above about 0.92.
# Experiment: chemical genetic growth profiling, strain panel (AID 1159580);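 also: tested at 20 µM; growth read once vehicle control cultures reached saturation at 30 °C; 1 = growth at the plate median or of vehicle wells; lower values mean less growth of the strain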
# Conditions: growth OD
structure (smiles),measurement,setting,value
C#C[C@]1(OC(C)=O)CCC2C3CCC4=CC(=O)CC[C@@H]4C3CC[C@@]21C (stereo partly drawn),normalized growth,"S. cerevisiae deletion strains, locus YKL009W, strain mrt4, hits give low values",0.968
same,normalized growth,"S. cerevisiae deletion strains, locus YKL068W, hits give low values",0.973
same,normalized growth,"S. cerevisiae deletion strains, locus YKL085W, strain MDH1 (second series), hits give low values",0.967
same,normalized growth,"S. cerevisiae deletion strains, locus YKL085W, strain MDH1, hits give low values",0.967
same,normalized growth,"S. cerevisiae deletion strains, locus YKL160W, strain elf1, hits give low values",0.964
same,normalized growth,"S. cerevisiae deletion strains, locus YKL190W, strain CNB1, hits give low values",0.977
same,normalized growth,"S. cerevisiae deletion strains, locus YKR001C, strain vps1, hits give low values",0.945
same,normalized growth,"S. cerevisiae deletion strains, locus YKR026C, strain gcn3, hits give low values",0.984
same,normalized growth,"S. cerevisiae deletion strains, locus YKR091W, strain srl3, hits give low values",0.992
same,normalized growth,"S. cerevisiae deletion strains, locus YLL001W, strain dnm1, hits give low values",0.988
same,normalized growth,"S. cerevisiae deletion strains, locus YLL026W, hits give low values",0.99
same,normalized growth,"S. cerevisiae deletion strains, locus YLL041C, strain sdh2, hits give low values",0.976
same,normalized growth,"S. cerevisiae deletion strains, locus YLR027C, strain aat2, hits give low values",0.988
same,normalized growth,"S. cerevisiae deletion strains, locus YLR039C, strain RIC1, hits give low values",0.892
same,normalized growth,"S. cerevisiae deletion strains, locus YLR058C, strain SHM2, hits give low values",0.965
same,normalized growth,"S. cerevisiae deletion strains, locus YLR102C, strain apc9, hits give low values",0.975
same,normalized growth,"S. cerevisiae deletion strains, locus YLR113W, strain HOG1, hits give low values",0.93
same,normalized growth,"S. cerevisiae deletion strains, locus YLR221C, strain rsa3, hits give low values",1.02
same,normalized growth,"S. cerevisiae deletion strains, locus YLR258W, strain gsy2, hits give low values",0.965
same,normalized growth,"S. cerevisiae deletion strains, locus YLR262C, strain YPT6 (second series), hits give low values",0.991
same,normalized growth,"S. cerevisiae deletion strains, locus YLR262C, strain YPT6, hits give low values",0.842
same,normalized growth,"S. cerevisiae deletion strains, locus YLR268W, strain sec22, hits give low values",0.926
same,normalized growth,"S. cerevisiae deletion strains, locus YLR320W, strain mms22, hits give low values",0.969
same,normalized growth,"S. cerevisiae deletion strains, locus YLR330W, strain CHS5, hits give low values",0.978
same,normalized growth,"S. cerevisiae deletion strains, locus YLR342W, strain FKS1 (second series), hits give low values",0.956
same,normalized growth,"S. cerevisiae deletion strains, locus YLR342W, strain FKS1, hits give low values",0.961
same,normalized growth,"S. cerevisiae deletion strains, locus YLR357W, strain rsc2, hits give low values",0.975
same,normalized growth,"S. cerevisiae deletion strains, locus YLR370C, strain arc18, hits give low values",0.986
same,normalized growth,"S. cerevisiae deletion strains, locus YLR371W, strain rom2, hits give low values",0.983
same,normalized growth,"S. cerevisiae deletion strains, locus YLR384C, strain iki3, hits give low values",0.991
same,normalized growth,"S. cerevisiae deletion strains, locus YLR418C, strain cdc73, hits give low values",0.803 (active)
same,normalized growth,"S. cerevisiae deletion strains, locus YML016C, strain PPZ1, hits give low values",0.963
same,normalized growth,"S. cerevisiae deletion strains, locus YML032C, strain rad52, hits give low values",0.957
same,normalized growth,"S. cerevisiae deletion strains, locus YML120C, strain ndi1, hits give low values",1.02
same,normalized growth,"S. cerevisiae deletion strains, locus YML124C, strain tub3, hits give low values",0.962
same,normalized growth,"S. cerevisiae deletion strains, locus YMR058W, strain fet3, hits give low values",1
same,normalized growth,"S. cerevisiae deletion strains, locus YMR078C, strain ctf18, hits give low values",0.958
same,normalized growth,"S. cerevisiae deletion strains, locus YMR125W, strain sto1, hits give low values",0.978
same,normalized growth,"S. cerevisiae deletion strains, locus YMR129W, hits give low values",0.973
same,normalized growth,"S. cerevisiae deletion strains, locus YMR205C, strain PFK2, hits give low values",0.984
same,normalized growth,"S. cerevisiae deletion strains, locus YMR223W, strain ubp8, hits give low values",0.962
same,normalized growth,"S. cerevisiae deletion strains, locus YMR231W, strain pep5, hits give low values",1
same,normalized growth,"S. cerevisiae deletion strains, locus YMR307W, strain GAS1, hits give low values",1.08
same,normalized growth,"S. cerevisiae deletion strains, locus YNL067W, strain RPL9B, hits give low values",0.984
same,normalized growth,"S. cerevisiae deletion strains, locus YNL071W, strain lat1, hits give low values",0.986
same,normalized growth,"S. cerevisiae deletion strains, locus YNL128W, strain TEP1, hits give low values",0.977
same,normalized growth,"S. cerevisiae deletion strains, locus YNL153C, strain GIM3, hits give low values",0.974
same,normalized growth,"S. cerevisiae deletion strains, locus YNL183C, strain NPR1, hits give low values",0.927
same,normalized growth,"S. cerevisiae deletion strains, locus YNL209W, strain ssb2, hits give low values",0.983
same,normalized growth,"S. cerevisiae deletion strains, locus YNL233W, strain BNI4, hits give low values",0.977
same,normalized growth,"S. cerevisiae deletion strains, locus YNL248C, strain rpa49, hits give low values",0.963
same,normalized growth,"S. cerevisiae deletion strains, locus YNL250W, strain rad50, hits give low values",0.971
same,normalized growth,"S. cerevisiae deletion strains, locus YNL271C, strain bni1, hits give low values",0.961
same,normalized growth,"S. cerevisiae deletion strains, locus YNL298W, strain CLA4, hits give low values",0.964
same,normalized growth,"S. cerevisiae deletion strains, locus YNL307C, strain MCK1, hits give low values",0.889 (active)
same,normalized growth,"S. cerevisiae deletion strains, locus YNL322C, strain KRE1 (second series), hits give low values",0.949
same,normalized growth,"S. cerevisiae deletion strains, locus YNR049C, strain mso1, hits give low values",0.994
same,normalized growth,"S. cerevisiae deletion strains, locus YNR052C, strain pop2, hits give low values",0.932
same,normalized growth,"S. cerevisiae deletion strains, locus YOL006C, strain TOP1, hits give low values",0.867
same,normalized growth,"S. cerevisiae deletion strains, locus YOL012C, strain htz1",1
same,normalized growth,"S. cerevisiae deletion strains, locus YOL147C, strain pex11, hits give low values",0.967
same,normalized growth,"S. cerevisiae deletion strains, locus YOR001W, strain rrp6, hits give low values",1.02
same,normalized growth,"S. cerevisiae deletion strains, locus YOR061W, strain CKA2, hits give low values",0.942
same,normalized growth,"S. cerevisiae deletion strains, locus YOR069W, strain VPS5, hits give low values",0.974
same,normalized growth,"S. cerevisiae deletion strains, locus YOR070C, strain gyp1, hits give low values",0.994
same,normalized growth,"S. cerevisiae deletion strains, locus YOR080W, strain dia2, hits give low values",0.978
same,normalized growth,"S. cerevisiae deletion strains, locus YOR083W, strain WHI5, hits give low values",0.937
same,normalized growth,"S. cerevisiae deletion strains, locus YOR106W, strain vam3, hits give low values",0.982
same,normalized growth,"S. cerevisiae deletion strains, locus YOR136W, strain idh2, hits give low values",0.992
same,normalized growth,"S. cerevisiae deletion strains, locus YOR144C, strain elg1, hits give low values",0.97
same,normalized growth,"S. cerevisiae deletion strains, locus YOR184W, strain ser1, hits give low values",0.829 (active)
same,normalized growth,"S. cerevisiae deletion strains, locus YOR231W, strain MKK1, hits give low values",0.956
same,normalized growth,"S. cerevisiae deletion strains, locus YOR265W, strain rbl2, hits give low values",0.998
same,normalized growth,"S. cerevisiae deletion strains, locus YOR270C, strain vph1, hits give low values",0.996
same,normalized growth,"S. cerevisiae deletion strains, locus YOR290C, strain snf2, hits give low values",0.961
same,normalized growth,"S. cerevisiae deletion strains, locus YOR316C, strain cot1, hits give low values",0.969
same,normalized growth,"S. cerevisiae deletion strains, locus YPL051W, strain arl3, hits give low values",0.98
same,normalized growth,"S. cerevisiae deletion strains, locus YPL078C, strain atp4, hits give low values",0.968
same,normalized growth,"S. cerevisiae deletion strains, locus YPL106C, strain sse1, hits give low values",0.939
same,normalized growth,"S. cerevisiae deletion strains, locus YPL240C, strain hsp82, hits give low values",0.989
same,normalized growth,"S. cerevisiae deletion strains, locus YPL241C, strain CIN2, hits give low values",0.975
same,normalized growth,"S. cerevisiae deletion strains, locus YPL256C, strain CLN2, hits give low values",0.88
same,normalized growth,"S. cerevisiae deletion strains, locus YPR119W, strain clb2, hits give low values",0.972
same,normalized growth,"S. cerevisiae deletion strains, locus YPR141C, strain kar3, hits give low values",0.946
same,normalized growth,"S. cerevisiae deletion strains, locus YPR163C, strain tif3, hits give low values",0.966
same,normalized growth,"S. cerevisiae deletion strains, locus YPR167C, strain met16, hits give low values",0.958
same,normalized growth,"S. cerevisiae deletion strains, strain wtn01, hits give low values",0.936
same,normalized growth,"S. cerevisiae strains, strain wild type, hits give low values",0.953
